# High-throughput results: PubChem, The Scripps Research Institute Molecular Screening Center
# GPR151 activ: activators of human GPR151 | PathHunter beta-arrestin GPR151 cells, luminescence | activation, % at 11.2 µM | 650,000 tested, 1% active | AID 1508602; in the data active means activation above about 4.9%;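 further: 0% = median of compound wells and 100% = cells with positive control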
# Target sequence (Q8TDV0 whole entry, looked up): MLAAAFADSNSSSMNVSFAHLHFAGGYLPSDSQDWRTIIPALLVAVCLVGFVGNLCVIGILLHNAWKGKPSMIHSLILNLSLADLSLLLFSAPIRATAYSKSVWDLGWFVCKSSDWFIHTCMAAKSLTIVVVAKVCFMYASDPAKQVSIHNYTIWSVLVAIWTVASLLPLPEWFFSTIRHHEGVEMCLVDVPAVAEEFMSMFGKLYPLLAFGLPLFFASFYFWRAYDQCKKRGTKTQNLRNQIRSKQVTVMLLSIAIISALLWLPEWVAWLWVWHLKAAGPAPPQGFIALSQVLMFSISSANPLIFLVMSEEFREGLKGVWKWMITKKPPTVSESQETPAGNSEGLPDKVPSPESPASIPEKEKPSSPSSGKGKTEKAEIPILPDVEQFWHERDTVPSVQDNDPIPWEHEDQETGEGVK
# FBW7 act: human FBW7 E3 ligase activation, primary screen | Q969H0 | AlphaScreen FBW7–phospho-cyclin E peptide binding, activator screen | normalized activity (activation), % at 26.1 µM | 650,000 tested, 0.13% active | AID 1259310; in the data active means normalized activity above about 1.9%;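 further: purified mutant Fbw7 with reduced substrate affinity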
# MITF inh: inhibitors of human MITF. 650,000 tested, 0.91% active. AlphaScreen MITF homodimerization, bead proximity signal. O75030. inhibition, % at 2.6 µM; in the data active means inhibition above about 50%;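 further: 0% = vehicle wells with protein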
# TEAD-YAP block: TEAD-YAP interaction inhibition; HEK-TIYL cells, TEAD-Gal4/YAP UAS-luciferase luminescence; inhibition, % at 9.12 µM; 640,000 tested, 1.4% active; in the data active means inhibition above about 32%;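 further: 0% = median of test compound wells and 100% = reference inhibitor wells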
# The depositor's hits bear a star. This is a sample that favours compounds with a hit; in the whole collection about 3.5% have one here.
SMILES,GPR151 activ,FBW7 act,MITF inh,TEAD-YAP block
Cc1ccc(CN2CCN(Cc3cccc(C)c3)CC2CCO)cc1 (centres undefined),-0.6,-0.1,-18.4,1.7
Cc1ccc(Oc2ccc(N3C(=O)c4cccc([N+](=O)[O-])c4C3=O)cc2)cc1C,0.9,-0.1,-6.1,32.7*
COc1ccc(NC(=O)COc2ccc([N+](=O)[O-])cc2)cc1Cl,-0.1,0.0,-21.4,-2.1
COc1ccc(C2C(C(=O)Nc3cc(C)ccc3OC)CCC(=O)N2c2ccc(OC)cc2)cc1 (centres undefined),0.5,-0.1,-3.5,-0.1
Cc1ccc(C(=O)O/N=C(\N)c2ccccn2)c(C)c1,-10.3,0.1,-4.0,89.5*
CC(=O)Oc1ccc2cc(NC(=O)c3cccc(C)c3)c(=O)oc2c1,-3.0,0.3,4.0,38.1*
Cc1cc(C(=O)O)ccc1N/C=C/C(=O)c1cccs1,-3.9,-0.1,9.4,46.5*
CN(C)/N=C/C=C1\CC/C(=C\c2ccco2)C1=O,1.2,-0.1,54.8*,-41.6
CC(C)C(=O)N(c1cccc(Cl)c1)C1C=CS(=O)(=O)C1 (centres undefined),0.0,1.2,13.6,-6.1
O=C1CC(c2ccc3c(c2)OCO3)Sc2nc3ccccc3n21 (centres undefined),-0.5,0.0,-2.6,75.7*
O=C(CN(c1ccc(F)cc1)S(=O)(=O)c1ccccc1)Nc1cccc2cccnc12,-0.2,0.1,2.6,3.7
O=C(CN1CCCCCC1)N/N=C/c1ccc(F)c(Br)c1,-0.2,-0.1,32.2,-12.5
c1cn(-c2ccc(Nc3nccc(Nc4ccc5c(c4)OCO5)n3)cc2)cn1,1.6,-0.1,9.8,36.3*
CCN(CC)c1nc(Nc2ccccc2)nc(N(CC)CC)n1,-1.2,0.1,7.8,5.0
c1ccc(CN2CCC(N3CCN(Cc4ccc5c(c4)OCO5)CC3)CC2)cc1,0.3,0.6,-5.4,10.1
CCN(CC)C(=O)C1CCCN(c2nc(NCCCN3CCCC3=O)c3ncn(-c4ccsc4)c3n2)C1 (centres undefined),0.9,-0.5,8.2,34.7*
CC(=O)N1CCN(Cc2ccc3c(c2)CN(C(=O)Cc2cccc(F)c2)CCO3)CC1,2.6,-0.1,-3.4,6.7
O=C(O)c1cc(Br)cc2c1N[C@@H](c1ccc(F)cc1)[C@H]1CC=C[C@@H]21,-1.2,-0.4,78.5*,-3.4
CC(=O)Nc1cc(NC(C)=O)cc(C(=O)Nc2nc3c(s2)CCCC3)c1,1.2,-0.2,5.6,52.2*
CCOC(=O)c1c(C)c(C(=O)Nc2ccccc2OCC)c(C)n1CC,-0.4,-0.2,-0.6,0.7
CCN(c1ccccc1)S(=O)(=O)c1cc(C(=O)Nc2ccc(Oc3ccccc3)cc2)ccc1F,0.7,0.1,17.5,49.0*
O=C(N/N=C/C1CC2CCC1C2)c1cccc2ccccc12 (centres undefined),0.0,-0.1,-7.3,36.6*
COc1ccc(C(=O)N/N=C/c2ccc(O)c(OC)c2)cc1,-0.9,-0.1,-0.3,-26.0
CC(=O)Nc1ccc(CN2CCc3c([nH]c4ccccc34)C2c2ccccn2)s1 (centres undefined),1.1,-0.2,3.3,34.1*
NC(=O)c1ccsc1NC(=O)c1ccccc1,-0.2,0.0,2.3,-46.5
SMILES,GPR151 activ,FBW7 act,MITF inh,TEAD-YAP block
Cc1ccc(N2C(=O)c3cccc4c(N)ccc(c34)C2=O)cc1,-0.8,0.0,1.5,-14.9
O=C(Nc1ccc2c(c1)CN(S(=O)(=O)c1cccnc1)CC2)c1ccccc1Cl,3.2,-0.2,-5.7,46.0*
CC(=O)CSc1nc(C2CC2)cc(C(F)(F)F)c1C#N,-0.5,2.7*,11.2,14.5
CCOC(=O)C1=C(c2ccccc2)N=c2s/c(=C/c3cn(C)c4ccccc34)c(=O)n2C1c1ccc(OC)c(OC)c1 (centres undefined),0.8,0.1,-4.4,9.0
N/C(=N\OC(=O)c1cccc(Cl)c1)c1ccccn1,-5.7,0.0,12.1,49.3*
COc1ccc(N/C=C(\C#N)C(N)=S)cc1OC,0.2,-0.1,9.6,37.9*
CSc1ccc(NC(=O)C2CC23CCN(Cc2ccc(F)cc2)CC3)cc1 (centres undefined),-0.4,0.0,-3.2,2.4
COc1ccc(-n2c(C)nc3cc(C(=O)NCCc4ccc(OC)c(OC)c4)ccc32)cc1,-0.5,0.1,-26.2,-19.6
COc1ccc(C(C#N)N2CCCCCC2)cc1OC (centres undefined),-1.5,2.0*,14.5,-1.0
CCCN1C(=O)c2ccc(C(=O)Nc3ccccc3I)cc2C1=O,-1.6,0.0,6.7,7.2
CC1=NN(c2nc3ccccc3[nH]2)C(=O)C1CCC(C)C (centres undefined),-1.6,-0.6,31.1,73.2*
O=C1C(Cl)=C(N2CCCCC2)C(=O)C(Cl)=C1/C=C/N1CCCCC1,1.0,-0.5,86.2*,4.1
COc1ccc(-c2nc(NCc3nc4ccccc4[nH]3)c3ncn(C(C)C)c3n2)cn1,2.1,0.3,11.4,47.7*
Nc1c2ccccc2nc2ccccc12,-0.4,0.6,21.1,74.5*
COc1ccc(-c2nc(NCCN3CCOCC3)c3ncn(-c4ccsc4)c3n2)cc1,0.7,-0.1,7.5,50.6*
COc1ccccc1/C=C/CN1CCNC(=O)C1CC(=O)NC1CCCCCC1 (centres undefined),-1.7,-0.1,7.3,-1.5
CC(=O)N1CCc2c(sc(NC(=O)c3ccco3)c2C#N)C1,-0.6,0.2,2.8,-0.9
